# Laboratory results from ChEMBL document CHEMBL3988442, “University of Dundee, Small-Polar-MMV Screening Library” (2021).
# Among all 48,000 compounds or so, about 13,000 (27%) showed an effect of 50% or more. The list shows a part of the results.
# System: Wolbachia pipientis
# Assay: Anti-Wolbachia Cell-Based Screen
# Format: functional
# Design: scale not given: in the data most compounds retested in dose-response had high values
# Settings: 5 µM
row,Compound,Percent Effect [%]
1,CCC[C@@H]1CN(C(=O)c2ccccc2C(C)=O)C[C@H]1N(C)C,5.199
2,Fc1ccc(NCc2ccncc2)c(OC(F)F)c1,-6.491
3,N#Cc1cccc(Cl)c1NCCCc1nc(=O)[nH][nH]1,-19.22
4,CC(C)CCN1CC[C@H](c2nnc(Cc3c[nH]c4ccccc34)o2)C1,-3.447
5,O=C(c1ccc(Cl)cc1)N1CCC(N2CCCNC2=O)CC1,102
6,CN1CCC(c2cc(C(F)(F)F)n3ccnc3n2)CC1,137.1
7,CC(NC(=O)CCNC(=O)c1ccoc1)c1ccccc1 (stereo not given),-1.423
8,N#Cc1ccccc1OCCN1CCN(C(=O)C2CCCC2)CC1,-2.024
9,CCN(CC1CCOC1)C(=O)c1ccccc1S(C)(=O)=O (stereo not given),84.82
10,O=C(O)C(F)(F)F.O=S(=O)(NC[C@]12COC[C@H]1CN(c1ncc(F)cn1)C2)C1CC1,7.707
11,Cc1cnc(CN(C)C2CCN(Cc3ccccc3C#N)C2)o1 (stereo not given),18.72
12,Cc1cccc(CN2C[C@@H]3COC[C@]3(CNC(=O)N3CCCC3)C2)n1.O=C(O)C(F)(F)F.O=C(O)C(F)(F)F,5.948
13,COC(=O)CC1CN(Cc2c(Cl)ccc3cccnc23)CCO1 (stereo not given),-2.588
14,O=C(c1cscn1)N1CCC2(CC1)CCN(S(=O)(=O)c1ccccc1)C2,-2.013
15,Cc1noc2ncc(C(=O)N3CCCC3c3cnn(C)c3)cc12 (stereo not given),9.393
16,CC1CN(C)c2ccccc2CN1C(=O)c1ccncc1F (stereo not given),-16.77
17,Cc1cn(Cc2nc(CC(C)C)nn2-c2ccccn2)c(=O)[nH]c1=O,5.875
18,CCS(=O)(=O)N1CCOC2(CCCN(c3ccccn3)C2)C1.O=C(O)C(F)(F)F (stereo not given),-10.79
19,Cn1cc(CNc2ccc(F)c(N3CCCS3(=O)=O)c2)cn1,-4.512
20,O=C(c1ccc(-n2ccnc2)nn1)N1CCCC1CCc1ccccc1 (stereo not given),7.406
21,COCCC(=O)N1CCC2(CC1)CC(c1ccccc1)CN(C)C2 (stereo not given),9.484
22,O=C(c1cc(F)ccc1F)C1CCN(C(=O)c2cnccn2)CC1,120.4
23,OC1(CNCCSc2ccccn2)CNCCOC1 (stereo not given),-26.11
24,NC(=O)c1nc(-c2cccc(Cl)c2)oc1N,102.5
25,Cc1nccc(C2CCCN(S(=O)(=O)N3CCOCC3)C2)n1 (stereo not given),96.21
26,O=C(CCn1c(=O)oc2ccccc21)NCC(O)c1ccccc1 (stereo not given),124.9
27,O=S1(=O)CCC(S(=O)(=O)c2cccc(S(=O)(=O)N3CCCCCC3)c2)C1 (stereo not given),99.56

row,Compound,Percent Effect [%]
1,COc1ccc2nnc(CCC(=O)Nc3nc4c(s3)CCCC4)n2n1,139.1
2,Cc1oc(-c2ccsc2)nc1CNCCn1cccn1,-19.09
3,CC(C)(C)CN(CCC#N)C(=O)Nc1cccc(N2CCNC2=O)c1,7.726
4,NC(=O)c1ccc(CNC2CCCSC2)cc1 (stereo not given),-4.812
5,O=C(Cc1ccc(O)cc1)N1CCCC(O)(CN2CCOCC2)CC1 (stereo not given),136.3
6,Cc1nc(CN2CCCN(CC(=O)Nc3ccncc3)CC2)no1,-12.37
7,CCN1CCN(C2(C(=O)NC3CCCC3)Cc3ccccc3C2)CC1,34.09
8,CC(C)N1CCC(N2CCCC(C(=O)NCC3(C)COC3)C2)CC1 (stereo not given),-5.464
9,NCc1ccc(Oc2cccc(Cl)c2Cl)nc1,4.271
10,CC(C)c1nc(C2CCCN2Cc2ccccc2C#N)no1 (stereo not given),6.567
11,CCc1nc(C)cn1C(=O)Nc1ccc(F)cc1,113
12,CN(Cc1nnc2n1CCC2)C(=O)Cc1ccc2c(c1)OCCO2,-1.07
13,COc1ccc(OCc2noc(CN(C)C3CCS(=O)(=O)C3)n2)cc1 (stereo not given),-8.185
14,CSCCc1n[nH]c2c1CN(S(=O)(=O)c1cn(C)c(C)n1)CC2,5.686
15,O=C(Cc1csc(-c2ccc(Cl)cc2)n1)NC(C(=O)O)c1ccccc1 (stereo not given),14.14
16,CCCN1CCCn2c(nc(CNC(=O)N3CCCC3)cc2=O)C1.O=C(O)C(F)(F)F,1.555
17,O=C(NCCc1nnc2n1CCC2)NCC1(c2ccc(F)cc2)CC1,123.4
18,Fc1ccc(-c2nc(CNC3CCc4ncnn4C3)co2)cc1 (stereo not given),119.4
19,O=S(=O)(NCCc1c[nH]c2ccc(F)cc12)C1CCOCC1,-14.21
20,Cc1ncc(CNC2CCCN(Cc3noc(C4CC4)n3)C2)s1 (stereo not given),-12.11
21,CCc1ccc(C(=O)Nc2ccc(CC3CC(=O)NC3=O)cc2)cc1 (stereo not given),-15.63
22,Cc1nc(N2CCCC2C(=O)NCc2ccsc2)nc2ccccc12 (stereo not given),-0.4338
23,CNC(=O)[C@@H]1CN(C(=O)CCOC)C[C@H]1c1ccnc(N2CCCC2)n1.Cl,97.41
24,CCC(CNC(=O)NC1CCN(C)CC1)Oc1ccccc1Cl (stereo not given),5.674
25,COc1cccc(NC(=O)CNc2ccc(C(=O)N(C)C)c(Cl)c2)c1,14.49
26,COc1c(CNCC(O)c2ccccc2)c(C(C)C)nn1C (stereo not given),92.93
27,CCOCC(=O)N1Cc2nccn2CC(CN2CCCC2)C1.O=C(O)C(F)(F)F (stereo not given),-4.064

row,Compound,Percent Effect [%]
1,CNC(=O)NCC1CCC2(CCN(c3ncccn3)CC2)CO1 (stereo not given),88.92
2,O=C(c1cccc(S(=O)(=O)NCCc2cscn2)c1)N1CCOCC1,-14.28
3,CCCC(Nc1c(C#N)c(=O)n(C)c(=O)n1C)c1ccc(F)cc1F (stereo not given),-0.1424
4,NC(=O)C1(Cc2ccc(-c3ccccc3)cc2)CCNC1 (stereo not given),156.4
5,O=S(=O)(Nc1ncccc1F)c1cc(Cl)cc2c1OCC2,-5.525
6,CC(C)CNC(=O)CNC(=O)NCC(O)c1ccc2ccccc2c1 (stereo not given),1.707
7,OC1(CN2CCCCC2)CCN(Cc2c[nH]c(CC3CCCC3)n2)C1 (stereo not given),5.378
8,Cc1nnc(NCC(c2ccco2)N2CCCC2)c(C#N)c1C (stereo not given),-0.3665
9,O=C1CCC2(CCNCC2)CN1CCCNc1cccnc1,-8.003
10,Cc1cc(C)n(C2CN(C(=O)c3cn4ccsc4n3)C2)n1,-20.57
11,CN(c1ccc(C(=O)NCCCN2CCOCC2)c(Cl)c1)S(C)(=O)=O,-4.637
12,CN(Cc1ncc[nH]1)CC(c1cccs1)N1CCOCC1 (stereo not given),-1.486
13,Cn1cc(CN2CCc3ncn(C)c3C2COCc2ccccc2)cn1 (stereo not given),0.114
14,Cc1nc(N2CCOCC2)nc(C)c1NS(=O)(=O)c1ccccc1,4.303
15,Cn1ncc2c1CCCC2NCc1cccnc1 (stereo not given),87.53
16,CCN(CC)CCNC(=O)c1cnc(-c2ccccc2)nc1,14.16
17,CCSCc1cccc(NC2CCN(C)C2=O)c1 (stereo not given),-4.409
18,COCC(=O)NCCn1ccc2c(OC)cccc21,-0.7831
19,Cc1ccnc(NCc2cccc(OCCN3CCOCC3)c2)n1,10.24
20,CCOc1cc(C)nc(N2CCN(Cc3nccn3C)CC2)n1,4.632
21,COC(=O)c1ccc(CNC(C)c2ccc(S(C)(=O)=O)cc2)cc1 (stereo not given),-2.189
22,CCc1cc(C(=O)N[C@H]2CN(CCS(C)(=O)=O)C[C@@H]2C2CC2)[nH]n1,-10.24
23,Cc1nc(N(C)CCCc2nccn2C)c2c(C)nn(C)c2n1,-2.28
24,Cc1noc(C2CCN(C(=O)CN(C)c3ccc(Cl)cn3)CC2)n1,-9.214
25,CCN(CCNCc1cccc(C#N)c1)C1CC1,-10.23
26,CN1N=C(C(=O)N2CCN(c3ncccc3Cl)CC2)CCC1=O,-3.997
27,CCOc1ccc(N2CCCN=C2NC(=O)c2ccccc2C)cc1,-3.123

row,Compound,Percent Effect [%]
1,CN(C)c1cccc(C(=O)NCC2(O)CCOCC2)c1,-18.41
2,NC(=O)CN1C(=O)CO[C@H]2CN(Cc3ccc(F)c(F)c3)C[C@H]21,0.7627
3,CCN(CC)Cc1cc(C(=O)N2CCCC(CC)(C(=O)O)C2)c(C)o1 (stereo not given),1.255
4,Cc1ncc(COc2cccc3c2NC(=O)CO3)s1,-10.58
5,CCc1cc(NCc2cc3n(n2)CCCN(S(C)(=O)=O)C3)nc(C)n1,3.028
6,COc1cc(C(C)=O)ccc1OCC(=O)N(C)Cc1cnn(C)c1,-3.043
7,OCC(O)CSCc1cn(-c2ccc(Cl)c(Cl)c2)nn1 (stereo not given),-1.515
8,O=C(NCc1cccnc1)[C@H]1C[C@@H]2CCN(c3ccncn3)C[C@H]2O1.O=C(O)C(F)(F)F.O=C(O)C(F)(F)F,98.22
9,Cc1cccc(CN2C(=O)CCC23CCN(C(=O)N2CCCC2)CC3)n1.O=C(O)C(F)(F)F,96.5
10,Cn1ncnc1-c1ccnc(NCc2ccncc2)n1,2.269
11,CC(Nc1cccc(CN2CCOC2=O)c1)C(=O)Nc1ccccc1F (stereo not given),-4.647
12,CC(CS(C)(=O)=O)N(C(=O)c1ccc(Cl)s1)C1CC1 (stereo not given),-8.906
13,CC(C)n1ccc2c(NC(=O)c3n[nH]c4c3CCC4)cccc21,99.33
14,COc1ccc(C)cc1NC(=O)Nc1cnc(N2CCOCC2)nc1,156.3
15,CC(C)N(C)Cc1cnc2n1CCN(Cc1ccc(F)cc1)C2.O=C(O)C(F)(F)F.O=C(O)C(F)(F)F,108.1
16,Cc1cccc(CNC2CCCc3c2cnn3C)c1.Cl (stereo not given),0.5584
17,CCn1cc(-c2c(C)c(C3CCOC(C)(C)C3)nc(N)c2C#N)cn1 (stereo not given),115.2
18,CN1CCN(C(=O)C2(S(C)(=O)=O)CCCC2)Cc2ccccc21,-5.505
19,c1ccc(CCN2CCOC(CNc3cccnn3)C2)nc1 (stereo not given),95.59
20,CC1CCN(C(=O)c2cnc3cc(C(=O)N(C)C)n(C)c3c2)CC1,124.9
21,CN(CCOc1cccc(CN)c1)C1CCOCC1,3.585
22,COCC1CN(C(=O)c2ccco2)Cc2cn(C)nc21.O=C(O)C(F)(F)F (stereo not given),-0.009633
23,CCn1cc(CN2CCCC(CO)(CCc3ccccc3)C2)c(C)n1 (stereo not given),-0.5849
24,COc1ccc2c(c1)CC(C(=O)N(C)CCCc1cnn(C)c1)CO2 (stereo not given),-3.689
